Source: PubChem BioAssay (NCATS)
Results filed as inconclusive are left out. Active and inactive are the calls of the source. The call rests on the fitted dose curve; in most records, active means well fitted curve in the direction sought with a large enough effect; inconclusive means small, poorly fitted or top-dose-only effect, or another doubt; inactive means no such curve, though single readings can be large; an effect the other way counts as inactive or inconclusive.

Assays:
[1] = tested on: HACAT; test: qHTS assay to identify novel small-molecules to repurpose for Merkel cell carcinoma treatment (AID 1296009); conditions: MCC and control cell lines, CellTiter-Glo viability, 72 h; at 44.8 µM (top of the series) unless noted; further: nearly all actives have a fitted effect of over 60% in size
Method in brief: (§1)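 CellTiter-Glo luminescence after 72 hr compound exposure at 37 degree celsius gave cell viability. Libraries NPC and MIPE were run as 8- and 11-point dose responses; RLUs normalized to DMSO (negative) and no-cell (cytotoxicity) controls.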

[2] = tested on: NIH3T3; test: as above; conditions: MCC and control cell lines, CellTiter-Glo viability, 72 h; at 44.8 µM (top of the series) unless noted
Method in brief: as §1

[3] = tested on: C33A; test: Primary qHTS to identify gynecologic anti-cancer compounds using libraries of approved drugs and bioactive compounds (AID 1345084); conditions: Gynecologic cancer cell panel viability, ATPlite luminescence, 48 h; series mostly up to 57.5 µM; further: on the % scale 0 is the no-effect control and ±100 the full control effect; nearly all actives have a fitted effect of over 55% in size
Method in brief: (§2)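 Cells, 1,000 per well, plated 16 h, then exposed 48 h at 37 C to compounds. Viability by ATPlite luminescence after 15 min at room temperature.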

[4] = tested on: CAOV3; test: as above; conditions: Gynecologic cancer cell panel viability, ATPlite luminescence, 48 h; series mostly up to 57.5 µM
Method in brief: as §2

[5] = tested on: CASKI; test: as above; conditions: Gynecologic cancer cell panel viability, ATPlite luminescence, 48 h; series mostly up to 57.5 µM
Method in brief: as §2

[6] = tested on: Es-2; test: as above; conditions: Gynecologic cancer cell panel viability, ATPlite luminescence, 48 h; series mostly up to 57.5 µM
Method in brief: as §2

[7] = tested on: HeLa; test: as above; conditions: Gynecologic cancer cell panel viability, ATPlite luminescence, 48 h; series mostly up to 57.5 µM
Method in brief: as §2

[8] = tested on: Hek293T; test: as above; conditions: Gynecologic cancer cell panel viability, ATPlite luminescence, 48 h, control line for the selectivity index; series mostly up to 57.5 µM
Method in brief: as §2

[9] = tested on: JEG-3; test: as above; conditions: Gynecologic cancer cell panel viability, ATPlite luminescence, 48 h; series mostly up to 57.5 µM
Method in brief: as §2

COc1cccc(OC)c1-c1cc(C(=O)N[C@@H](CC(C)C)C(=O)O)nn1-c1ccnc2cc(Cl)ccc12
inactive: outcome [1] | outcome [2] | Potency [3] | Potency [4] | outcome [5] | Potency [6] | Potency [7] | Potency [8] | Potency [9]

Cc1ccc(Nc2nnc(-c3ccc([N+](=O)[O-])cc3)o2)cc1Cl
inactive: outcome [1] | outcome [2] | Potency [3] | Potency [4] | outcome [5] | Potency [6] | Potency [7] | Potency [8] | Potency [9]

C[C@@H]1O[C@@H](O[C@@H]2[C@@H](O)[C@H](O[C@H]3[C@H](O[C@H]4CC[C@@]5(C)C(CC[C@]6(C)C5CC=C5[C@@H]7CC(C)(C)CC[C@]7(C(=O)O[C@@H]7O[C@H](CO)[C@@H](O)[C@H](O)[C@H]7O)CC[C@]56C)C4(C)C)O[C@H](C(=O)O)[C@@H](O)[C@@H]3O)OC[C@H]2O)[C@H](O)[C@H](O)[C@H]1O (stereo partly specified)
inactive: outcome [1] inactive [at 9.27 µM] | outcome [2] inactive [at 9.27 µM] | activity change, negative = cytotoxicity [3] -13.9% [at 11.6 µM] | activity change, negative = cytotoxicity [4] -6.12% [at 11.6 µM] | activity change, negative = cytotoxicity [5] -1.32% [at 11.6 µM] | activity change, negative = cytotoxicity [6] -9.99% [at 11.6 µM] | activity change, negative = cytotoxicity [7] -3.66% [at 11.6 µM] | activity change, negative = cytotoxicity [8] -0.983% [at 11.6 µM] | activity change, negative = cytotoxicity [9] -0.837% [at 11.6 µM]

CC(=O)OC12CC(C)C(O)C1/C=C(/COC1OC(CO)C(O)C(O)C1O)CCC1C(/C=C(\C)C2=O)C1(C)C (stereo unspecified)
inactive: outcome [1] inactive [at 17.4 µM] | outcome [2] inactive [at 17.4 µM] | Potency [3] | Potency [4] | outcome [5] | Potency [6] | Potency [7] | Potency [8] | Potency [9]

C=C1[C@@H]2CC[C@@]3(C)[C@H](c4ccoc4)OC(=O)C[C@]13O[C@H]1CC(=O)C(C)(C)[C@H](C(O)C(=O)OC)[C@]12C (stereo partly specified)
inactive: outcome [1] inactive [at 17.4 µM] | outcome [2] inactive [at 17.4 µM] | Potency [3] | Potency [4] | outcome [5] | Potency [6] | Potency [7] | Potency [8] | Potency [9]

COC(=O)c1ccccc1O[C@@H]1O[C@H](CO[C@@H]2OC[C@@H](O)[C@H](O)[C@H]2O)[C@@H](O)[C@H](O)[C@H]1O
inactive: outcome [1] inactive [at 17.4 µM] | outcome [2] inactive [at 17.4 µM] | Potency [3] | Potency [4] | outcome [5] | Potency [6] | Potency [7] | Potency [8] | Potency [9]

NCCCCN(Cc1nc2ccccc2[nH]1)[C@H]1CCCc2cccnc21
inactive: outcome [1] inactive [at 17.4 µM] | outcome [2] inactive [at 17.4 µM] | Potency [3] | Potency [4] | outcome [5] | Potency [6] | Potency [7] | Potency [8] | Potency [9]

O=C(OCC1=C[C@@H](O)[C@@H]2C=CO[C@@H](O[C@@H]3O[C@H](CO)[C@@H](O)[C@H](O)[C@H]3O)[C@H]12)c1ccc(O)cc1
inactive: outcome [1] inactive [at 17.4 µM] | outcome [2] inactive [at 17.4 µM] | Potency [3] | Potency [4] | outcome [5] | Potency [6] | Potency [7] | Potency [8] | Potency [9]

COc1cc(CO)cc(OC)c1O[C@@H]1O[C@H](CO)[C@@H](O)[C@H](O)[C@H]1O
inactive: outcome [1] | outcome [2] | Potency [3] | Potency [4] | outcome [5] | Potency [6] | Potency [7] | Potency [8] | Potency [9]

C/C=C(\C)C(=O)OCC1OC(OCC2OC(OC3(CO)OC(CO)C(O)C3O)C(O)C(O)C2O)C(O)C(O)C1O (stereo unspecified)
inactive: outcome [1] inactive [at 17.4 µM] | outcome [2] inactive [at 17.4 µM] | Potency [3] | Potency [4] | outcome [5] | Potency [6] | Potency [7] | Potency [8] | Potency [9]

CC(=O)N[C@H]1[C@H](O[C@H]2CC[C@]3(C)C4CC=C5[C@@H]6CC(C)(C)CC[C@]6(C(=O)O)[C@H](O)C[C@@]5(C)[C@]4(C)CC[C@H]3C2(C)C)O[C@H](CO)[C@@H](O)[C@@H]1O (stereo partly specified)
inactive: outcome [1] inactive [at 17.4 µM] | outcome [2] inactive [at 17.4 µM] | Potency [3] | Potency [4] | outcome [5] | Potency [6] | Potency [7] | Potency [8] | Potency [9]

COc1cc(C)c(C(=O)NC2C(C)OC(OC3CCC(C)C4C3C=C(C)C3/C(C)=C\CC/C(C)=C/C5(C)C=C(C(=O)O)C(C)CC56OC(=O)/C(=C(\O)C34C)C6=O)C(O)C2(C)O)c(O)c1 (stereo unspecified)
inactive: outcome [1] inactive [at 9.27 µM] | outcome [2] inactive [at 9.27 µM] | activity change, negative = cytotoxicity [3] 8.62% [at 11.6 µM] | activity change, negative = cytotoxicity [4] 11.9% [at 11.6 µM] | activity change, negative = cytotoxicity [5] 23.4% [at 11.6 µM] | activity change, negative = cytotoxicity [6] -2.46% [at 11.6 µM] | activity change, negative = cytotoxicity [7] 2.6% [at 11.6 µM] | activity change, negative = cytotoxicity [8] 9.94% [at 11.6 µM] | activity change, negative = cytotoxicity [9] 4.16% [at 11.6 µM]

C[C@@H]1O[C@@H](O[C@H]2[C@H](O[C@H]3[C@H](O[C@H]4CC[C@@]5(C)C(CC[C@]6(C)C5CC=C5[C@@H]7CC(C)(C)C[C@@H](O)[C@]7(C)CC[C@]56C)[C@@]4(C)CO)O[C@H](C(=O)O)[C@@H](O)[C@@H]3O)O[C@H](C(=O)O)[C@H](O)[C@@H]2O)[C@H](O)[C@H](O)[C@H]1O (stereo partly specified)
inactive: outcome [1] inactive [at 9.27 µM] | outcome [2] inactive [at 9.27 µM] | activity change, negative = cytotoxicity [3] 8.86% [at 11.6 µM] | activity change, negative = cytotoxicity [4] -0.141% [at 11.6 µM] | activity change, negative = cytotoxicity [5] 16.2% [at 11.6 µM] | activity change, negative = cytotoxicity [6] -1.06% [at 11.6 µM] | activity change, negative = cytotoxicity [7] 4.67% [at 11.6 µM] | activity change, negative = cytotoxicity [8] 5.2% [at 11.6 µM] | activity change, negative = cytotoxicity [9] 7.1% [at 11.6 µM]

O=C(O)Cc1cn([C@@H]2OC[C@@H](O[C@@H]3O[C@H](CO)[C@@H](O)[C@H](O)[C@H]3O)[C@H](O)[C@H]2O[C@@H]2O[C@H](CO)[C@@H](O)[C@H](O)[C@H]2O)c2ccccc12
inactive: outcome [1] inactive [at 17.4 µM] | outcome [2] inactive [at 17.4 µM] | Potency [3] | Potency [4] | outcome [5] | Potency [6] | Potency [7] | Potency [8] | Potency [9]
